Results as given in PMC4336329 (PLoS ONE, 2015).
Out of some 310,000 compounds screened, about 14,000 (4.5%) showed an effect of 50% or more. Effects have a minus sign here. The list comes from a sample in which strong results are over-represented; it also holds similar structures and randomly drawn compounds.

molecular target: human ether-à-go-go-related gene (hERG) potassium channel (human, UniProt Q12809); experiment: primary screen, population patch clamp on CHO cells stably expressing hERG; higher = less effect of the substance
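Note: peak tail current of the secondary pulse compared with the same well before compound.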

Chain of human ether-à-go-go-related gene (hERG) potassium channel (Q12809 whole entry, looked up): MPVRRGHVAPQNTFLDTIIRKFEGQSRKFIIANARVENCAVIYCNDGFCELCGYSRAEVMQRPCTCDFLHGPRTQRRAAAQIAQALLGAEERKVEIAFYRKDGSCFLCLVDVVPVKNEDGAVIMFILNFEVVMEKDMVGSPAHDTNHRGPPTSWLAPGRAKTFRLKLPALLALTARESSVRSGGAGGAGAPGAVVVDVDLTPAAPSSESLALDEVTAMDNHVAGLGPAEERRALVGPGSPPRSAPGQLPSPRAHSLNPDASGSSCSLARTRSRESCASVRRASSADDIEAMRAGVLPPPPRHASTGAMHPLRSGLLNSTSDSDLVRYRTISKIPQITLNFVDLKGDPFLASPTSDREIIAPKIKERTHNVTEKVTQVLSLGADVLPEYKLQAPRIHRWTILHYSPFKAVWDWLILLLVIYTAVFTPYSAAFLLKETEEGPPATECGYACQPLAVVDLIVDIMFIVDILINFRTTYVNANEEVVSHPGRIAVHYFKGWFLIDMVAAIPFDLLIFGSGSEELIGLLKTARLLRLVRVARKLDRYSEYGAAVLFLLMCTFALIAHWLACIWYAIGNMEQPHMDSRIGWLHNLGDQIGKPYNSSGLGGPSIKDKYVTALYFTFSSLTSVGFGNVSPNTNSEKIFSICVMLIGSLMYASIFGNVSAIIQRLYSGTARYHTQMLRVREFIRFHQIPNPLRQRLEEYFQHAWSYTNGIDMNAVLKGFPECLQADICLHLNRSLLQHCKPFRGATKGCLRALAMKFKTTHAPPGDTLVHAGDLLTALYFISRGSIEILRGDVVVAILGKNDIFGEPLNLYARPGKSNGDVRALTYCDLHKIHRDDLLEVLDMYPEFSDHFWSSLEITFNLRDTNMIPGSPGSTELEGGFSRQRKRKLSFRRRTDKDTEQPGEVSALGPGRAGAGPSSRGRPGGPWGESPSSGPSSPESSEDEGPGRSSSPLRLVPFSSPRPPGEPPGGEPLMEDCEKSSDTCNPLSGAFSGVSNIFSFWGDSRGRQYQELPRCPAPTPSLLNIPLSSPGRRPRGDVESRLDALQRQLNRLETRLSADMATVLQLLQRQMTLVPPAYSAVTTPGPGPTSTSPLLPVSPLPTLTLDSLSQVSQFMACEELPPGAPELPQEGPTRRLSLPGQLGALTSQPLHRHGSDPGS

| Compound | hERG current change (%, negative = inhibition) at 10uM |
| --- | --- |
| C[n+]1c2n(c3ccccc31)N=C(c1ccc(-c3ccccc3)cc1)CS2.[Br-] | -79.7% |
| COc1ccc(N2C(=O)C(OC(C)=O)C2c2ccc(C)cc2)cc1 (stereo not drawn) | 17.3% |
| Cc1ccccc1N1CCN(C(=S)c2ccc(-c3ccc([N+](=O)[O-])cc3)o2)CC1 | 20.2% |
| Cc1cccc(-c2ccc(NC(=O)C3CCN(CC4CC4)CC3)cc2)c1 | -70.9% |
| CCOC(=O)c1cc2occc2n1CC(=O)Nc1ccc(OC)cc1OC | -15% |
| Cc1ccc(C)c(N=Cc2c(O)c3ccccc3oc2=O)c1 | 16.3% |
| CCn1c(SCC(=O)Nc2ccc(F)cc2)nnc1C1CC1 | -0.652% |
| CC(C(=O)NCc1ccc(Cl)cc1)n1cccc1C(=O)c1ccccc1 (stereo not drawn) | -21.4% |
| CN(C)C=NC(=O)c1ccc(N2CCN(c3ncc(C(F)(F)F)cc3Cl)CC2)cc1 | 7.74% |
| Cc1ccccc1OC(C)C(=O)NC1CCCC1 (stereo not drawn) | -2.63% |
| CS(=O)(=O)Nc1nc2n(n1)C(c1ccc(F)cc1)CC(c1ccccc1)N2 (stereo not drawn) | -4.13% |
| Nc1nc(CSc2ccccn2)nc(Nc2ccccc2)n1 | 1.81% |
| Cc1ccc(/C=C/C(=O)NC2CCS(=O)(=O)C2)cc1 (stereo not drawn) | 20.6% |
| CCC(C)(C)n1nnnc1C(c1cccnc1)N1CCCc2ccccc21 (stereo not drawn) | -19.6% |
| Cc1ccccc1C(=O)NCCc1nnc(SCC(=O)Nc2nc(-c3ccccc3)cs2)n1C | 7.36% |
| CC(NCC(O)COCCC12CC3CC(CC(C3)C1)C2)c1ccccc1.Cl (stereo not drawn) | -53.8% |
| O=c1[nH][nH]cc1C=Nc1ccc(Oc2ccccc2)cc1 | 11.6% |
| CN(CCc1ccccn1)C1CCCN(S(=O)(=O)c2ccccc2Cl)C1 (stereo not drawn) | -46.5% |
| Cc1ccc(/C=C(\NC(=O)c2ccc(C)cc2)C(=O)NCCCn2ccnc2)cc1 | -84.9% |
| CN(CC(=O)Nc1ccc(C#N)cc1)Cc1ccc(Cl)cc1Cl | -66.8% |

| Compound | hERG current change (%, negative = inhibition) at 10uM |
| --- | --- |
| COc1ccc([N+](=O)[O-])cc1NS(=O)(=O)c1ccccc1 | 8.94% |
| Cc1c(C)c(C)c(S(=O)(=O)NCCc2ccccn2)c(C)c1C | -7.95% |
| O=C(NCc1ccccn1)C1CCCN(Cc2cnn(-c3ccccc3)c2-n2cccc2)C1 (stereo not drawn) | -24.5% |
| O=C1N(Cc2ccccc2F)c2ccccc2C12OCCCO2 | 10.9% |
| COc1ccccc1CNC(=O)c1cc(C)nn1-c1ccccc1 | 1.87% |
| COc1ccc(CCNC(=O)C2CCN(C(=O)c3cccs3)CC2)cc1 | -0.649% |
| CC(C)CC(=O)Nc1ccccc1-c1nnn(CC(=O)N2CCc3ccccc3C2)n1 | -37.3% |
| CN1CCN(Cc2ccc(Sc3ccc(Cl)cc3)c([N+](=O)[O-])c2)CC1 | -80.4% |
| COc1ccc(NC2CCCN(C(=O)CCc3scnc3C)C2)cc1 (stereo not drawn) | 12.2% |
| Cc1ccccc1Nc1nc(N)nc(CN2CCN(c3ccccn3)CC2)n1 | -66.6% |
| O=C(NCCc1ccccc1F)C1CC(=O)N(c2ccccc2)C1 (stereo not drawn) | 1.17% |
| COc1ccc(CCC(=O)N(c2nnc(-c3cccnc3)s2)C(C)C)cc1.Cl | -49.6% |
| CCOC(=O)C1CCN(C(=O)c2ccc(OC)cc2OC)CC1 | -25.5% |
| O=C(COC(=O)c1cc(-c2ccccc2)nc2ccccc12)NCC1CCCO1 (stereo not drawn) | -22.4% |
| Cc1ccc(N=C2S/C(=C/c3cccc(OCC(=O)O)c3)C(=O)N2C)cc1C | 20.5% |
| Oc1ccccc1-c1nc(NC2CCCC2)c2ccccc2n1 | 17.8% |
| CCCn1c(SCC(=O)Nc2nc3c(s2)CCCC3)nc2c1c(=O)n(C)c(=O)n2C | -1.39% |
| Cc1ccc(OCC(=O)NCCNC(=O)c2ccncc2)cc1C | 15.9% |
| COc1ccc(C(=O)/C=C/c2ccc(OC)c(CN3CCOCC3)c2)cc1 | -56.3% |
| Cc1cc(C)cc(N(CC(=O)NCc2cccnc2)S(C)(=O)=O)c1 | -1.95% |

| Compound | hERG current change (%, negative = inhibition) at 10uM |
| --- | --- |
| Cc1ccccc1S(=O)(=O)Cc1ccc(C(=O)NC2CCCCCC2)o1 | -31.9% |
| COc1ccc(CNC(=O)CN(Cc2ccc(F)cc2)C(=O)c2csnn2)cc1 | -70.4% |
| COc1cccc(NC(=O)c2c(F)cccc2F)c1 | -6.78% |
| COC(=O)C1=C2c3[nH]c4ccccc4c3CCN2C(=O)CC1 | -23.1% |
| O=C(Nc1ccc(O)c(-c2nc3ccccc3s2)c1)c1cccs1 | -9.79% |
| CC1CCCN(C(=O)Cc2cn(Cc3cccc(Cl)c3)c3ccccc23)C1 (stereo not drawn) | -5.42% |
| COC(=O)C1=C(c2ccc(C(C)=O)cc2)C[C@@H]2CC[C@H]1N2C(=O)N1CCCCC1 | -16.9% |
| CCn1cc(C(=O)Nc2ccc(C)cc2[N+](=O)[O-])c(C)n1 | 5.23% |
| OCC[C@H]1C[C@H](O)[C@@H](O)[C@@]2(OCc3ccccc32)O1 | 8.35% |
| CCC(C)NC(=O)c1cnn2c1NC(c1cccs1)CC2C(F)(F)F (stereo not drawn) | -11.3% |
| CCN(c1ccccc1C)S(=O)(=O)c1cc2c3c(c1)CCC(=O)N3CCC2 | -11.2% |
| CCSc1nnc(N2C(=O)CC(c3ccsc3)C3=C2CC(C)(C)CC3=O)s1 (stereo not drawn) | -6.24% |
| Cc1ccc(S(=O)(=O)N2CCN(S(=O)(=O)N3CCCCCC3)CC2)cc1 | 20.4% |
| Cc1ccc(NC(=O)c2ccn(C)n2)c(Br)c1 | 0.15% |
| COC(=O)c1cccc(CSc2nnc(C)s2)c1 | -1.67% |
| O=C(C1CCN(S(=O)(=O)c2ccccc2)CC1)N1CCN(Cc2ccc3c(c2)OCO3)CC1 | -28.9% |
| O=C(CN1CCN(Cc2ccc(Cl)cc2)CC1)N/N=C/c1c[nH]c2ccccc12 | -52.9% |
| CCN(Cc1ccccc1)Cc1cccc([N+](=O)[O-])c1 | -23.5% |
| Cc1ccc(C(=O)N(C)CCOc2ccccc2)cc1S(=O)(=O)N1CCCCC1 | -51.4% |
| O=C1CC(c2ccccc2)CC(O)=C1C=NC1CCCCCC1 (stereo not drawn) | 6.58% |
